Source: PubChem
Sampled rows, rich in hits. Any-hit rate of the full collection: about 0.47%.
UDG counterscr – blocks uracil-DNA glycosylase in AID counter-screen; 0.14% of 91,000 active; Potency, µM (titrated, usually from 115 µM), for the others: at the top dose activity change, negative = inhibition, most hits filed as inhibitors; FRET deamination/UDG coupled assay, UDG read, 4 h; further: nearly all actives have a fitted effect of over 65% in size
AID inh – blocks human AID cytidine deaminase activity; Q9GZX7; 0.32% of 91,000 active; AID deamination FRET fluorescence, UDG-coupled, 4 h; Potency, µM (top dose mostly 115 µM), hits mostly inhibitors; further: nearly all actives have a fitted effect of over 25% in size
Target sequence (Q9GZX7 whole entry, looked up): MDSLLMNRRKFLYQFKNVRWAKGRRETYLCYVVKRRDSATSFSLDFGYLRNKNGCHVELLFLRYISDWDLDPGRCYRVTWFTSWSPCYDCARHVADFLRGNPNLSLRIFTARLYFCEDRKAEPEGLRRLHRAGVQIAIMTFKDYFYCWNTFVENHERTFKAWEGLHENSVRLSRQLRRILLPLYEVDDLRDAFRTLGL
An asterisk follows results filed as active; [ ] = remark or other dose. The call rests on the fitted dose curve; in most records, active means well fitted curve in the direction sought with a large enough effect; inconclusive means small, poorly fitted or top-dose-only effect, or another doubt; inactive means no such curve, though single readings can be large; an effect the other way counts as inactive or inconclusive. On the % scale 0 is the no-effect control and ±100 the full control effect; potency means the concentration at half of the fitted maximal effect.

`CC(C)C(=O)Nc1ccc(Cl)cc1F` gave UDG counterscr -2% and AID inh inactive.
`CCCOc1ccc(C(=O)N(Cc2ccc(C(C)C)cc2)C2CCS(=O)(=O)C2)cc1` (stereo unspecified) gave UDG counterscr -18% and AID inh inconclusive.
For Oc1ccc(NCc2ccccc2OCc2ccc(Cl)cc2)cc1 the results were UDG counterscr -11% and AID inh 32µM*.
Screening Cc1ccc(C)c(N2CCN(CCCNC(=O)c3ccc4nc(N5CCC(C)CC5)sc4c3)CC2)c1 returned UDG counterscr inconclusive and AID inh 32µM*.
`CCN(CCCNC(=O)c1cc2c(Cl)nc3ccccc3c2s1)Cc1ccccc1` gave UDG counterscr -19% and AID inh inconclusive.
Screening Cc1cc(C)c(NC(=O)C2=Cc3sc4c(c3CS2)CCCC4)c(C)c1 returned UDG counterscr -8% and AID inh inactive.
`O=S1(=O)C=C(Sc2nn(-c3ccccc3)c(=S)s2)c2ccccc21` gave UDG counterscr 0% and AID inh inactive.
Screening Cc1ccccc1-c1noc(COc2ccc3c(C)cc(=O)oc3c2)n1 returned UDG counterscr 12% and AID inh inactive.
Screening Cc1nn2c(=O)cc(COC(=O)c3ccc(NC(=O)C4CCCCC4)cc3)nc2s1 returned UDG counterscr -14% and AID inh 45µM*.
For NC(=O)c1[nH]ncc1NCc1cccnc1 the results were UDG counterscr -9% and AID inh inactive.
For CCOc1ccc(-n2c(C)nc3cc(C(=O)NCCC4=CCCCC4)ccc32)cc1 the results were UDG counterscr 0% and AID inh inactive.
Screening COc1ccccc1NC(=O)Cn1nc(-c2ccc(C)cc2)c2c(c1=O)CCCC2 returned UDG counterscr 5% and AID inh inconclusive.
For CCOc1ccc(-c2noc(CSc3nnc(Cc4ccccc4)n3-c3ccc(F)cc3)n2)cc1 the results were UDG counterscr -23% and AID inh inconclusive.
Screening CC(=O)[C@]1(O)Cc2c(O)c3c(c(O)c2[C@@H](O[C@H]2C[C@H](N)[C@H](O)[C@H](C)O2)C1)C(=O)c1ccccc1C3=O returned UDG counterscr 62% and AID inh 11µM*.
Screening CCC1=Nc2cc(C(=O)N3CCC(C)CC3)ccc2Sc2ccc(C)cc21 returned UDG counterscr -13% and AID inh 32µM*.
`CN(C)CCCN(Cc1cccc2ccccc12)Cc1cccc2ccccc12` gave UDG counterscr 3% and AID inh inactive.
For O=C(CN1CCN(c2ncccn2)CC1)N1N=C(c2cc3ccccc3o2)CC1c1ccco1 (stereo unspecified) the results were UDG counterscr -11% and AID inh inactive.
For C=C(CS(=O)(=O)c1ccc(C)cc1)S(=O)(=O)c1ccc(C)cc1 the results were UDG counterscr -4% and AID inh inactive.
CS(=O)(=O)Cc1ccc(CNCc2cccc3ccccc23)cc1 was read as UDG counterscr 0% and AID inh inactive.
`COCCCNC(=O)c1cc2c(-c3cccc(OC)c3)nn(C)c2s1` gave UDG counterscr -26% and AID inh inactive.
Screening O=C(CSc1nc(-c2ccc(F)cc2)nc2c1Cc1ccccc1O2)Nc1cccc(C(=O)O)c1 returned UDG counterscr 0% and AID inh 40µM*.
CC(OC(=O)c1cc(-c2ccco2)nc2ccccc12)C(=O)NC(=O)NC1CCCCC1 (stereo unspecified) was read as UDG counterscr 4% and AID inh inactive.
For COc1ccccc1N1CCN(CCCNC(=O)c2cnn(-c3ccc(C)c(C)c3)c2C2CCN(C(=O)OC(C)(C)C)CC2)CC1 the results were UDG counterscr 12% and AID inh 50µM*.
For O=C(Nc1cccc2cccnc12)C(c1ccccc1)c1ccccc1 the results were UDG counterscr 89µM* and AID inh inactive.
`CN(C)S(=O)(=O)c1cccc(NC(=O)COc2ccc(Cl)cc2)c1` gave UDG counterscr 0% and AID inh inactive.
Cc1nc(-c2ccc(F)cc2)sc1CCNC(=O)c1ccc(C(C)(C)C)cc1 was read as UDG counterscr -13% and AID inh 16µM*.
`COc1cc(C(c2c(C)[nH][nH]c2=O)c2c(C)[nH][nH]c2=O)ccc1OC(=O)c1cccc(C)c1` gave UDG counterscr -10% and AID inh 22µM*.
`COc1ccc(Nc2nc(Nc3ccc(F)cc3)nc3nccnc23)cc1` gave UDG counterscr 0% and AID inh 25µM*.
Screening CCCOc1ccc(-c2cc(C(F)(F)F)c(C#N)c(SCCC(=O)O)n2)cc1 returned UDG counterscr -21% and AID inh 79µM*.
For CCCN(CCC)CC(O)Cn1cc(/C=C/C(=O)c2ccc(Br)cc2)c2ccccc21 (stereo unspecified) the results were UDG counterscr -4% and AID inh inactive.
COc1ccc(/C=C(/C#N)C(=O)c2c(Cl)cccc2Cl)cc1 was read as UDG counterscr 0% and AID inh inactive.
COc1ccccc1Nc1nn2c(=O)c3ccc(C(=O)NCCCOC(C)C)cc3nc2s1 was read as UDG counterscr 3% and AID inh inactive.
For COc1ccccc1-n1c(SCC(N)=O)nc2c(c1=O)C1(CCCCC1)Cc1ccccc1-2 the results were UDG counterscr -11% and AID inh inactive.
`Oc1ccc(NCc2ccccc2OCc2ccccc2F)cc1` gave UDG counterscr -8% and AID inh 20µM*.
Screening N#C/C(=C\c1ccc(-c2ccc(C(=O)O)cc2)o1)c1nc2ccccc2[nH]1 returned UDG counterscr -14% and AID inh inactive.
COCCSc1nnc(-c2ccc(Cl)cc2)n1-c1ccc(OC)cc1 was read as UDG counterscr -5% and AID inh inactive.
`O=C(N/N=C/c1ccc(C(F)(F)F)cc1)c1cccs1` gave UDG counterscr -2% and AID inh inactive.
Cc1nc2cccnc2n1C1CCN(S(=O)(=O)c2ccc(Cl)cc2)CC1 was read as UDG counterscr inconclusive and AID inh inactive.
Cc1ccc(C(=O)Nc2ccc(S(=O)(=O)O)c3cc(S(=O)(=O)O)cc(S(=O)(=O)O)c23)cc1NC(=O)c1cccc(NC(=O)Nc2cccc(C(=O)Nc3cc(C(=O)Nc4ccc(S(=O)(=O)O)c5cc(S(=O)(=O)O)cc(S(=O)(=O)O)c45)ccc3C)c2)c1 was read as UDG counterscr 8% and AID inh 7.1µM*.
For Cc1ccc(CNC(=O)c2c[nH]n3c(=O)c(Cc4ccc(F)cc4Cl)c(C)nc23)cc1 the results were UDG counterscr -7% and AID inh 71µM*.
CCOc1ccc(C(C)=O)cc1COc1ccc2c(CC)cc(=O)oc2c1 was read as UDG counterscr -8% and AID inh inactive.
For COc1cccc(C2CC(=O)Nc3ccsc32)c1OC (stereo unspecified) the results were UDG counterscr 1% and AID inh inactive.
For CCCCCc1ccc(-c2ccc(C(=O)O)cc2)cc1 the results were UDG counterscr -6% and AID inh inactive.
Screening Cc1cc2c(cc1C)-c1ccccc1C2=O returned UDG counterscr -13% and AID inh inactive.
`CCOC(=O)c1cccc(NC(=O)c2oc3c(c2C)-c2[nH]ncc2CC3)c1` gave UDG counterscr -20%[57.5 µM] and AID inh inconclusive.
